The text below walks through data of PubChem BioAssay.

The nature of experiment [1]: small molecules captured by biotinylated probe aFSTL3 – biochemical, small-molecule microarray, fluorescence 635/667, stem cell growth factor project, primary screen (AID 1064).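 Also: measures binding of the biotinylated anti-FSTL3 antibody to printed compounds.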 The note with it: higher = more signal.
Experiment [2] in a line: binders from COS7 lysate, DM2A8 probe, primary screen, torsin A project, cell lysate, small-molecule microarray, fluorescence 635/667 (AID 1065). To be noted: higher = more signal, COS7 lysate expressing mutant human TOR1A.
A short description of experiment [3]: small molecules captured by biotinylated probe aFGF2 – biochemical, small-molecule microarray, fluorescence 635/667, stem cell growth factor project, primary screen (AID 1067).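 Also: measures binding of biotinylated aFGF2 protein to printed compounds on slides; z-score merges feature fluorescence and signal-to-noise across triplicate slides.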 The note with it: higher = more signal.
Experiment [4] is described as follows: small molecules captured by biotinylated probe aFGF10 – biochemical, small-molecule microarray, fluorescence 635/667, stem cell growth factor project, primary screen (AID 1071).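 Also: score merges 667 nm spot intensity and signal to noise from triplicate slides.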 To be noted: higher = more signal.
Experiment [5] addresses Neurogenic locus notch homolog protein 2 (Homo sapiens) (UniProt Q04721). In words: small molecules binding Notch2 protein – biochemical, small-molecule microarray, 635 nm fluorescence, stem cell growth factors, primary screen (AID 1073). The note with it: higher = more signal.
Experiment [6] deals with Pro-neuregulin-1, membrane-bound isoform (Homo sapiens) (UniProt Q02297). Briefly: small molecules binding neuregulin-1 protein – biochemical, small-molecule microarray, fluorescence 635/667, psychiatric disease protein project, primary screen (AID 1075).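 Also: score combines 667 nm spot fluorescence with signal to noise.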 The note with it: NRG1 binding, 635 nm fluorescence, higher = more signal.
For experiment [7], the system named is Neuregulin-1 EGF-like domain. Briefly: small molecules binding NRG1 EGF domain – biochemical, small-molecule microarray, 635 nm fluorescence, primary screen (AID 1081).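 Also: binding of the protein to compounds printed on small-molecule microarray slides.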 The note with it: higher = more signal.
Experiment [8] can be described thus: FRG1 expression reporter modulators in myotubes – cell-based, C2C12 myotubes, firefly/Renilla luciferase, luminescence, FRG1 inhibition for FSHD, primary screen (AID 1084). The note with it: FRG1 promoter luciferase, higher = more signal, called active from +8 up or from −8 down.
Experiment [9] in a line: small molecules captured by biotinylated probe aFST – biochemical, small-molecule microarray, fluorescence 635/667, stem cell growth factor project, primary screen (AID 1086).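 Also: score merges 667 nm fluorescence with signal-to-noise of each printed compound spot.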 To be noted: higher = more signal.
Experiment [10] is described as follows: binders of probe aHhip on microarray, primary screen, stem cell growth factor project, biochemical, small-molecule microarray, fluorescence 635/667 (AID 1087).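 Also: score merges spot fluorescence at 667nm with spot signal to noise ratio.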 To be noted: higher = more signal.
The subject of experiment [11] is PRMT1 (protein arginine N-methyltransferase 1). Briefly: small molecules binding arginine methyltransferase PRMT1 – biochemical, small-molecule microarray, 635 nm fluorescence, primary screen (AID 1088).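 Also: binding of Prmt1 protein to compounds spotted on small-molecule microarray slides.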 To be noted: higher = more signal.
Experiment [12] is described as follows: growth effects on S. cerevisiae YJM789 – YJM789 clinical isolate, OD600, 24 h, basal, primary screen (AID 1089).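 Also: growth of clinical yeast isolate S. cerevisiae YJM 789 seeded 1000 cells per well; test concentration not given here.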 To be noted: higher = more signal, called active from +8 up or from −8 down.
A short description of experiment [13]: S. pombe growth modifiers, basal conditions – strain 972, OD600, 24 h, no modulator, primary screen (AID 1090).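 Also: basal condition with compound alone and no growth modifier present; test concentration not given here.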 To be noted: S. pombe 972 growth, higher = more signal, called active from +8 up or from −8 down.
Experiment [14] can be described thus: budding yeast growth modifiers under rapamycin – strain BY4716, OD600, 96 h, primary screen (AID 1091). Also: test concentration not given here. To be noted: S. cerevisiae BY4716 + rapamycin, higher = more signal, called active from +8 up or from −8 down.
In experiment [15] the target is Torsin-1A-interacting protein 2 (Homo sapiens) (UniProt Q8NFQ8). In words: small molecules binding lysate-expressed LULL1 – cell lysate, human LULL1 lysate, 635/667 nm fluorescence, primary screen (AID 1092).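 Also: probe is lysate of COS7 cells overexpressing human LULL1; score merges per-feature 667 nm fluorescence with signal-to-noise.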 The note with it: small-molecule microarray, hLULL1 lysate binding, 635 nm fluorescence; higher = more signal.
Experiment [16] can be described thus: optical density change of DRC41 E. coli – strain DRC41, OD650, 24 h, E. coli filamentation project, primary screen (AID 1093).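 Also: MC1000 strain lacking acrAB efflux and sulA so SOS filamentation is blocked; test concentration not given here.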 To be noted: E. coli DRC41 growth, higher = more signal, called active from +8 up or from −8 down.
A short description of experiment [17]: probe aLefty2 binding to arrayed compounds – biochemical, biotinylated probe, 635/667 nm fluorescence, primary screen (AID 1094).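 Also: score merges spot fluorescence near 667 nm with spot signal-to-noise ratio.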 To be noted: small-molecule microarray, higher = more signal.
The subject of experiment [18] is Noggin (protein binding on small-molecule microarray). In words: small molecules binding Noggin protein – biochemical, 635/667 nm fluorescence, primary screen (AID 1095).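 Also: score merges 667 nm feature fluorescence with signal to noise over triplicate slides.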 The note with it: 635 nm fluorescence, higher = more signal.
Experiment [19] deals with Neurogenic locus notch homolog protein 3 (Homo sapiens) (UniProt Q9UM47). Briefly: small molecules binding NOTCH3 protein – biochemical, 635/667 nm fluorescence, primary screen (AID 1096). To be noted: small-molecule microarray, 635 nm fluorescence, higher = more signal.
A short description of experiment [20]: probe aEGFR binding to arrayed compounds – biochemical, biotinylated probe, 635/667 nm fluorescence, primary screen (AID 1097).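 Also: probe is a biotinylated anti-EGFR antibody binding compounds printed on slides; score combines fluorescence near 667 nm and signal to noise of each spot.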 The note with it: small-molecule microarray, higher = more signal.

Activity calls are given as the source filed them.

Sequence of Torsin-1A-interacting protein 2 (Homo sapiens) (Q8NFQ8 whole entry, looked up): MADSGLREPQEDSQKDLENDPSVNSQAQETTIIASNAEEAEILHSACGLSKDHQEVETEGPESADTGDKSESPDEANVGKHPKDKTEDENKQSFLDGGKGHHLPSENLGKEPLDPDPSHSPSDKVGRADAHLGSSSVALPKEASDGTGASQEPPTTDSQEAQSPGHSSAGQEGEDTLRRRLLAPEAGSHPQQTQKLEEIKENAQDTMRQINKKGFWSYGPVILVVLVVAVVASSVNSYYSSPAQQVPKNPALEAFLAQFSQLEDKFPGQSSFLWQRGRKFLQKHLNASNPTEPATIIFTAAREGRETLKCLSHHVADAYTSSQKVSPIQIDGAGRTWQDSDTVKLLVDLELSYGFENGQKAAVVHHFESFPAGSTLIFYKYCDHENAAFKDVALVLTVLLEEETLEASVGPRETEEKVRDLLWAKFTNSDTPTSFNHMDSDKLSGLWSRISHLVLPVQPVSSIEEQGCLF
Sequence of Neurogenic locus notch homolog protein 2 (Homo sapiens) (Q04721 whole entry, looked up, canonical isoform): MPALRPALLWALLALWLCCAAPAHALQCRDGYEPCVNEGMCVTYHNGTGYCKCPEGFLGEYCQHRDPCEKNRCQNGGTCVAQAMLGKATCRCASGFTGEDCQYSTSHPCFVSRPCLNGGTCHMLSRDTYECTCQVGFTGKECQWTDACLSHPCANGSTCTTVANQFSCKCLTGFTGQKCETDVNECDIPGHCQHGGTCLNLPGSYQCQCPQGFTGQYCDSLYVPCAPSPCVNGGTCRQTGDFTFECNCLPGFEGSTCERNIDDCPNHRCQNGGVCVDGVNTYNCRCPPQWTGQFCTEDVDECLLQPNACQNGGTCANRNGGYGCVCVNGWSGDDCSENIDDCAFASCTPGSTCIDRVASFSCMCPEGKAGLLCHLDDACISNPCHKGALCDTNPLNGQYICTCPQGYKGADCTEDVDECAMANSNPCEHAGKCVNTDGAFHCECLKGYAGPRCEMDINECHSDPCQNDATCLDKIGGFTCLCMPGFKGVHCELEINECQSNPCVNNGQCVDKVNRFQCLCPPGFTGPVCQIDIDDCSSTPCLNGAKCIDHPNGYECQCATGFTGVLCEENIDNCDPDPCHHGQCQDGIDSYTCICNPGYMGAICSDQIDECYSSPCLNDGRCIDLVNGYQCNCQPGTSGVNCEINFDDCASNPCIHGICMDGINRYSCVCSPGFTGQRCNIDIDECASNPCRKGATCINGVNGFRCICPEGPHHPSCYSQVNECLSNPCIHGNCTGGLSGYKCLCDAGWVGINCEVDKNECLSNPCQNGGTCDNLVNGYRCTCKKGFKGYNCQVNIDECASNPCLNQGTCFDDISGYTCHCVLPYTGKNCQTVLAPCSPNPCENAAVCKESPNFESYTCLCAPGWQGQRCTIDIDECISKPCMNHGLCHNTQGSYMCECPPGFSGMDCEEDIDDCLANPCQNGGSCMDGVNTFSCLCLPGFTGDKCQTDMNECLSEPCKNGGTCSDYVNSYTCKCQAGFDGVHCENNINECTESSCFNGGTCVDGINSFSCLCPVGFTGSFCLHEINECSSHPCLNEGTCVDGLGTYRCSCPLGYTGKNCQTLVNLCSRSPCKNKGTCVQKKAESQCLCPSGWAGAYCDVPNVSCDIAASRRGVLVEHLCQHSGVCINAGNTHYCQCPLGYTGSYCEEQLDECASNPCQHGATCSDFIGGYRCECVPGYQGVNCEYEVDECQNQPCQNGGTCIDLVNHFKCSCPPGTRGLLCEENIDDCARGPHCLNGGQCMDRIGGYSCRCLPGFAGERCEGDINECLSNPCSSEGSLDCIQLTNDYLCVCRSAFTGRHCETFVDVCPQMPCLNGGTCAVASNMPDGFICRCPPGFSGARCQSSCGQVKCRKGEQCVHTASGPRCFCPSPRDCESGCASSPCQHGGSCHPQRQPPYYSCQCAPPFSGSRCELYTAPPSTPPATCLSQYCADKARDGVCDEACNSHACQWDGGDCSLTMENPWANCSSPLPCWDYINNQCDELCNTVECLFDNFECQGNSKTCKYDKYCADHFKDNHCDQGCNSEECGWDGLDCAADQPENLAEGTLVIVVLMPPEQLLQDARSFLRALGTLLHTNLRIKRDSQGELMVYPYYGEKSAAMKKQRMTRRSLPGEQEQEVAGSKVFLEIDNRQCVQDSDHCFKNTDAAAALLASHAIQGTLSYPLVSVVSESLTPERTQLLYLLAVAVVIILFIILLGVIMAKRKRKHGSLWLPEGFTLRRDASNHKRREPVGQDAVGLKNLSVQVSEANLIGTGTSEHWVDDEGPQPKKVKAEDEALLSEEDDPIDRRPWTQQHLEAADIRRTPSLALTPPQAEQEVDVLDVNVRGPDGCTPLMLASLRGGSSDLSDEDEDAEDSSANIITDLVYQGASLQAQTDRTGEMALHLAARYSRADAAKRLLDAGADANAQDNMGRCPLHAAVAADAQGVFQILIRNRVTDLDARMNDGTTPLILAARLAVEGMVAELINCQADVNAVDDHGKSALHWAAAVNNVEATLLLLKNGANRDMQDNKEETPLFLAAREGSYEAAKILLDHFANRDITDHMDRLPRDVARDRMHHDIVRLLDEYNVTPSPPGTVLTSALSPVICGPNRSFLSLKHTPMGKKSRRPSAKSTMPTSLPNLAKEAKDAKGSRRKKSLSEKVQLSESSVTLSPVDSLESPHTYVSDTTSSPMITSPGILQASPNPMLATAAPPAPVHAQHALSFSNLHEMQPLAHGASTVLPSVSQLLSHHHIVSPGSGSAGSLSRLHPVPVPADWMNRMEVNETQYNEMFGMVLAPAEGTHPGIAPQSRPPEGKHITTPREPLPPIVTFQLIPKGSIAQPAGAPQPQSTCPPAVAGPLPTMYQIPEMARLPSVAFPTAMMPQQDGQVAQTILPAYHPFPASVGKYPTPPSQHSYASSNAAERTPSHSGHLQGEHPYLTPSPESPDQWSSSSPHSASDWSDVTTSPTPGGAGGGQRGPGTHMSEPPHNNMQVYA
Sequence of Pro-neuregulin-1, membrane-bound isoform (Homo sapiens) (Q02297 whole entry, looked up, the tested form may be a part, canonical isoform): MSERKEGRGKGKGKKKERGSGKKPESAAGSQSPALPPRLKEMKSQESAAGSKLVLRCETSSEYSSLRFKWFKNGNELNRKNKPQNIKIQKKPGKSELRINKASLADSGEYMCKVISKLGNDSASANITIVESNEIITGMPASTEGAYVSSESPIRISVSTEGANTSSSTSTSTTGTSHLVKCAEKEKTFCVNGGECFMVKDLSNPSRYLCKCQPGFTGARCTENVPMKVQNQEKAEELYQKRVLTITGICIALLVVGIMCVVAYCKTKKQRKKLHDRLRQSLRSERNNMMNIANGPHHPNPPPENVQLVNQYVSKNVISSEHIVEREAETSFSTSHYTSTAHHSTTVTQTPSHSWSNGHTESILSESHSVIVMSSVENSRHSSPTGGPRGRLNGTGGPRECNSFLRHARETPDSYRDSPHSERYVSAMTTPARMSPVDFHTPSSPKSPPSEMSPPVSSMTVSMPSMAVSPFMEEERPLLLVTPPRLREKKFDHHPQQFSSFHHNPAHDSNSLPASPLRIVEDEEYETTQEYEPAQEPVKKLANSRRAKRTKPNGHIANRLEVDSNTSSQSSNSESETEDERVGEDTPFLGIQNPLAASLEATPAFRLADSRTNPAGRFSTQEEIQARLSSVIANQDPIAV

Consider `O=C1NC(=O)C2C1C=CC(C(O)c1ccc(I)cc1)N2Nc1ccc(Cl)cc1Cl` (stereo not given), for which the composite z-score was 0.256 in experiment [1]; -0.396 in [2]; -0.0085 in experiment [3]; 0.29 in [4]; 1.43 in experiment [5]; 1.49 in experiment [6]. Besides, the composite z-score in experiment [7] is 0.991; in experiment [9], 0.794; in [10], -0.321; in experiment [11], 0.265; in [15], 2.64; in [17], 0.162. For the same compound, the composite z-score was -0.0422 in experiment [18], 0.925 in experiment [19] and -0.0953 in experiment [20]. For the same compound, the z-score in experiment [8] is -0.526 (inactive); in experiment [12], -9.39 (active); in experiment [13], -5.52 (inactive); in [14], -0.806 (inactive); in experiment [16], -1.3 (inactive).
On to `COC(=O)C(CC#Cc1ccc2c(c1)[C@]1(C(=O)N2)[C@H](c2ccccc2OCCO)N2[C@H](c3ccccc3)[C@H](c3ccccc3)OC(=O)[C@H]2[C@@H]1C(N)=O)C(=O)OC`, for which the composite z-score in [1] came out at 1.88; in experiment [2] it was 0.726; in experiment [3] it was 0.255; in [4] it was 0.774; in experiment [5], 0.806; in experiment [6], 1.69. Further, the composite z-score in experiment [7] is 1.32; in experiment [9] it was 1.84; in experiment [10], 0.087; in [11] it was 1.27; in [15], 2.93; in [17] it was 1.11. For the same compound, the composite z-score came out at 0.0814 in experiment [18], 0.895 in [19] and 0.656 in experiment [20]. For the same compound, the z-score is -1.84 (inactive) in experiment [8]; 1.31 (inactive) in [12]; -0.117 (inactive) in experiment [13]; 3.7 (inactive) in experiment [14]; 1.13 (inactive) in experiment [16].
On to `Cc1ccc([C@H]2C(C(=O)O)=CCN2S(=O)(=O)c2ccc(C)cc2)cc1`, for which the composite z-score in experiment [1] is -0.0451; in experiment [2] it was 0.0722; in experiment [3] it was -0.0271; in [4], 0.231; in experiment [5], 0.539; in [6], 1.24. The composite z-score in [7] was 1.1; in experiment [9] it was 0.224; in experiment [10], -0.0305; in [11], 0.472; in experiment [15] it was 2.82; in experiment [17], 0.228. Further, the composite z-score in experiment [18] is 0.11; in experiment [19], 0.189; in experiment [20], -0.0828. Further, the z-score in [8] is -0.186 (inactive); in experiment [12], -0.76 (inactive); in [13] it was 0.366 (inactive); in [14], -0.18 (inactive); in experiment [16], -0.264 (inactive).
Turning to `[N-]=[N+]=NCc1ccccc1C[C@@]1(C(=O)NCC(O)CO)N=C(c2ccc(OCCCO)cc2)O[C@@H]1c1ccccc1` (stereo not given in full), the composite z-score in experiment [1] is 1.03; in experiment [2], 0.0102; in experiment [3], -0.0459; in [4], 0.206; in [5], 0.111; in experiment [6] it was 0.768. The composite z-score in experiment [7] is 0.952; in [9] it was -0.12; in experiment [10] it was -0.132; in experiment [11], 0.303; in experiment [15], 3.21; in experiment [17] it was 0.202. Further, the composite z-score was -0.962 in experiment [18], -1.12 in experiment [19] and 0.0061 in experiment [20]. Moreover, the z-score was -1.26 (inactive) in [8]; -0.213 (inactive) in [12]; -0.272 (inactive) in experiment [13]; -0.37 (inactive) in experiment [14]; 0.627 (inactive) in [16].
In the case of `COc1ccc(C#Cc2ccc3c(c2)[C@]2(C(=O)N3)[C@H](c3ccc(O)cc3)N3[C@H](c4ccccc4)[C@H](c4ccccc4)OC(=O)[C@H]3[C@@H]2C(=O)N2CCc3cc(OC)c(OC)cc3C2)cc1`, the composite z-score was -0.284 in experiment [1]; 0.0877 in experiment [2]; 0.0106 in experiment [3]; 0.355 in experiment [4]; 0.84 in experiment [5]; 1.32 in [6]. In addition, the composite z-score in experiment [7] was 1.26; in [9], 0.464; in experiment [10] it was 0.0505; in experiment [11], 1.54; in experiment [15], 3.04; in [17] it was -0.189. The composite z-score was 1.68 in [18], 1.07 in experiment [19] and -0.0381 in [20]. Moreover, the z-score in experiment [8] is 1.46 (inactive); in experiment [12], 1.74 (inactive); in [13], 0.921 (inactive); in [14], 1.93 (inactive); in [16], -0.0389 (inactive).
